Only some compounds are listed: those with a hit (about 12% of all), similar ones and a draw of the others.
BAZ2B inh = BAZ2B (human) inhibition | Q9UIF8 | AlphaScreen BAZ2B-H3K14Ac peptide displacement | Potency, µM (highest dose often 114 µM), inactives show at the highest dose activity change, negative = inhibition, usual class: inhibitors | actives 4.4% (n = 360,000); note: % is set by controls: 0 for no effect and ±100 for the full control effect; nearly all actives have a fitted effect of over 60% in size
Target sequence (Q9UIF8 whole entry, looked up): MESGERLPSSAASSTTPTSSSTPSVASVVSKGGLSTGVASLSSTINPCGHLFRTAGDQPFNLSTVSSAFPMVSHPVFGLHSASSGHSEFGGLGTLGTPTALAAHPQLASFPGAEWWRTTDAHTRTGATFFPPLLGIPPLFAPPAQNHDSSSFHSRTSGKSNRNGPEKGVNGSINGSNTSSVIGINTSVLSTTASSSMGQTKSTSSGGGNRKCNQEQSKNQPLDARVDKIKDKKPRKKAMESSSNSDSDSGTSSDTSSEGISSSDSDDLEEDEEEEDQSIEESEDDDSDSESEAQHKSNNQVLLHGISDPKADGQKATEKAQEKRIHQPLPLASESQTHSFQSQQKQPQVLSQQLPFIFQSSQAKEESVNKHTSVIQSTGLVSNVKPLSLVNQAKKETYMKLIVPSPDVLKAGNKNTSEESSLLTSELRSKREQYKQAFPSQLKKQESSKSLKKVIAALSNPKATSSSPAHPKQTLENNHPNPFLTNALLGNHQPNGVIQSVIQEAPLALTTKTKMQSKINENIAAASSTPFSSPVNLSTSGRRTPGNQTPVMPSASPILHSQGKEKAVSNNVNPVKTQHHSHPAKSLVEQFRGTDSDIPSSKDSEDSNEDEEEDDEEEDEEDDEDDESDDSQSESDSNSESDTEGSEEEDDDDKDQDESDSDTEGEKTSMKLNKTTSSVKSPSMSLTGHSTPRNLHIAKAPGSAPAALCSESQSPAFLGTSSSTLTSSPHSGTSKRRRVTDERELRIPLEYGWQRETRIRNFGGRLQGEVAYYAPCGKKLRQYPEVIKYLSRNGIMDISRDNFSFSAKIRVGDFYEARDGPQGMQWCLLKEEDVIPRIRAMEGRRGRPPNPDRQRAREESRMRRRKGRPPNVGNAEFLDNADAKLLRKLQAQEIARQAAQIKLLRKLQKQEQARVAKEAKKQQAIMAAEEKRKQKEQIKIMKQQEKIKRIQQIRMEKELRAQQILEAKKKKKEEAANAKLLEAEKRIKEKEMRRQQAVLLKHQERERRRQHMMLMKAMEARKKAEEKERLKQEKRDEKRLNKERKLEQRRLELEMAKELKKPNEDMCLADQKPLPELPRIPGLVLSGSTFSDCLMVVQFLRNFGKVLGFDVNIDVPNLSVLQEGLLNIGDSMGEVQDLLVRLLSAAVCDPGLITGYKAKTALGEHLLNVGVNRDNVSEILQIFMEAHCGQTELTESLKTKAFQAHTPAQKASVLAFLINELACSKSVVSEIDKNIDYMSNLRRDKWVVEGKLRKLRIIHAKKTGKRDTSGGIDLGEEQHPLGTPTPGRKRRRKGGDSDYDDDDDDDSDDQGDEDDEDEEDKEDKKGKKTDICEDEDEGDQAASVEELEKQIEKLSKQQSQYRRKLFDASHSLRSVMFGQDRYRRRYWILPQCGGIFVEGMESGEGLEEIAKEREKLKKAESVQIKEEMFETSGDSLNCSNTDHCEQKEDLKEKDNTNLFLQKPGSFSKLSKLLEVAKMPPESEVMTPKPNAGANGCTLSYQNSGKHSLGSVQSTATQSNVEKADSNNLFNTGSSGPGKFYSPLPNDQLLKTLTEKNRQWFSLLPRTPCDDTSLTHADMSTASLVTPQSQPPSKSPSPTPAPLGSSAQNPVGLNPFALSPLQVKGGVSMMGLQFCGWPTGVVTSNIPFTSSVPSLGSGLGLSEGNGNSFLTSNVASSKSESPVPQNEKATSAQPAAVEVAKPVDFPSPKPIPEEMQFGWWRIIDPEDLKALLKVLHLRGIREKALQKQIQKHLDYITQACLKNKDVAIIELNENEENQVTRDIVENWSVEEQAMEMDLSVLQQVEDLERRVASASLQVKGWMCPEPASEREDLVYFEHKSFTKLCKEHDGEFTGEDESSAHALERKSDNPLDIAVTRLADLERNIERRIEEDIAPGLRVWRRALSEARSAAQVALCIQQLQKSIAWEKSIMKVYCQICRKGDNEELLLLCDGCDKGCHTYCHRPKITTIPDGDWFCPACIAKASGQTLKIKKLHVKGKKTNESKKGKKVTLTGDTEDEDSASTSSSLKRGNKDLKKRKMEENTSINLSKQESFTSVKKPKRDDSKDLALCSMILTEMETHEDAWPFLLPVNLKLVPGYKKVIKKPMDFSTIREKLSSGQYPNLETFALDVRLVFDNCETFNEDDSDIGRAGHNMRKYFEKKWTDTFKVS
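Compounds, titrated to a top concentration of 110 uM, were incubated 30 min at room temperature with preformed BAZ2B/acetyl-K14 H3 peptide complex (50 nM each). Proximity signal was measured by AlphaScreen after 20 min with beads.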
L3MBTL1 inh = L3MBTL1 (human) inhibition | AID 485360 | AlphaScreen L3MBTL1–H3K9me1 peptide binding | Potency, µM (titrated, usually from 57.1 µM), inactives show at the top dose activity, negative = inhibition, actives largely listed as inhibitors | actives 0.66% (n = 230,000); note: % is set by controls: 0 for no effect and ±100 for the full control effect; nearly all actives have a fitted effect of over 60% in size
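L3MBTL1 50 nM + b-AHA-H3(1-15)K9me1 75 nM, 30 min RT; compound added, 30 min RT; streptavidin donor/Ni-chelate acceptor beads 10 ug/mL each final, 30 min RT dark; AlphaScreen read.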
G9a block = blocks human histone lysine methyltransferase G9a | Q96KQ7 | actives 8.8% (n = 350,000) | G9a H3K9 monomethylation, AlphaScreen, 2 h | Potency, µM (series often up to 102 µM), inactives show top-dose activity, negative = inhibition, usual class: inhibitors | AID 504332; note: % is set by controls: 0 for no effect and ±100 for the full control effect; nearly all actives have a fitted effect of over 75% in size
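Readings reflect AlphaScreen signal from monomethyl-H3K9 antibody detection. HMT at 20 nM; substrate b-H3K9 500 nM; cofactor SAM 20 uM; 2 h RT reaction; compounds tested as titrations in qHTS with 15 min preincubation.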
Sfp PPTase inh = inhibitors of Bacillus subtilis Sfp phosphopantetheinyl transferase; Biochemical Sfp PPTase activity, qHTS; Potency, µM, inactives show largest response in the series, negative = inhibition, hits mostly inhibitors; actives 3.5% (n = 310,000);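 note: the enzyme is Sfp with the accession as filed and its product quenches rhodamine fluorescence; 0% = enzyme reaction without inhibitor and -100% = no enzyme wells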
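Reaction rates are the 30-min fluorescence difference (ex 525, em 598 nm) in wells containing 15 nM Sfp, 5 uM rhodamine-CoA and 12.5 uM BHQ-2-YbbR at pH 7.6 with 10 mM MgCl2.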
HP1b binding inh = blocks HP1-beta chromodomain binding to methylated histone tails. Potency, µM (top dose mostly 114 µM), for the others: top-dose activity change, negative = inhibition, actives largely listed as inhibitors. actives 0.56% (n = 390,000). AlphaScreen HP1-beta / biotin-H3K9me3 peptide binding; note: nearly all actives have a fitted effect of over 70% in size
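HP1-beta protein (50 nM final) preincubated 30 min at room temperature with biotinylated H3(1-18)K9me3 peptide (50 nM) in PBS pH 7.4, 0.01% Tween-20, then compound added for 30 min. AlphaScreen streptavidin donor/nickel chelate acceptor beads (10 ug/mL final), 30 min dark, luminescence read.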
JMJD2A Tudor = JMJD2A Tudor domain (human) inhibition; AlphaScreen JMJD2A-Tudor / H3K4me3 peptide binding; Potency, µM (highest dose often 114 µM), for inactives: top-dose activity change, negative = inhibition, hits mostly inhibitors; actives 4.4% (n = 390,000); AID 504339; note: % is set by controls: 0 for no effect and ±100 for the full control effect; nearly all actives have a fitted effect of over 50% in size
* hit, by the source's call; ? = inconclusive; . = no result shown; [ ] = another dose, or the depositor's remark. Calls come from the whole dose curve; as a rule, active = well fitted curve in the direction sought with a large enough effect; inconclusive = small, poorly fitted or top-dose-only effect, or another doubt; inactive = no such curve, though single readings can be large; an effect the other way counts as inactive or inconclusive. Potency is the fitted concentration of half-maximal effect.

SMILES	BAZ2B inh	L3MBTL1 inh	G9a block	Sfp PPTase inh	HP1b binding inh	JMJD2A Tudor
O=C(CCCc1nc2ccccc2s1)NNC(=O)CCN1CCN(Cc2ccccc2)CC1	-21.7%	-6.6%	35.5µM*	14.9%	11.6%	-10.3%
CCC1=C2CC[C@H]3C(=O)N(CC)C(=O)[C@H]3[C@H]2[C@@]2(Cc3ccccc3)C(=O)N(CC3CC3)C(=O)N2C1=O	.	.	.	16.7%	.	.
COC(=O)c1ccc2c(=O)[nH]c(COC(=O)c3c(-c4ccccc4)noc3C)nc2c1	8.1%	3.3%	13.6%	.	34.5%	-9.2%
O=c1cc(-c2ccccc2)oc2ccc(Br)cc12	.	6.0%	.	.	41.1%	-20.4%
C=CCN(C(C(=O)OC)C(C)C)S(=O)(=O)CCl (stereo not given)	.	.	.	14.9%	40.9%	2.1%
CN1CCN(c2cc(-c3ccoc3)ncn2)CC1	.	.	-37.2%[0.501 µM]	?	.	.
Cc1cc(/C=N/O)c(C)n1-c1cccc(Cl)c1	50.1µM*	-19.6%	44.7µM*	-15.1%	?	?
CCNC(=O)C1CCCc2c1[nH]c1ccc(Cl)cc21 (stereo not given)	79.4µM*	.	-7.9%[59 µM]	0.1%	0.5%	-15.0%[57.1 µM]
CCc1cccc2sc(N3CCN(C(=O)C4CC4)CC3)nc12	9.7%	.	4.4%[59 µM]	.	46.9%	-2.6%
NC(=O)[C@@H]1CCCNc2c(I)cc([N+](=O)[O-])cc2C(=O)N[C@@H](CO)C(=O)N[C@@H](Cc2ccc(O)cc2)C(=O)N1	-34.5%	3.7%	44.7µM*	-4.2%	19.5%	-25.9%
COc1ccc(N2CCN(Cc3nc(N)nc(N4CCCc5ccccc54)n3)CC2)cc1	11.2µM*	-9.1%	44.7µM*	-2.5%	?	50.1µM*
Cc1cc(-c2ccc(S(=O)(=O)Nc3cc(Cl)ccc3C)s2)on1	4.5%	.	6.9%[59 µM]	.	46.8%	-6.8%
CCc1ccc(OCCCn2c(CCNC(=O)C3CCCCC3)nc3ccccc32)cc1	.	.	.	.	20.3%[57 µM]	-16.2%[57.1 µM]
COc1ccc(C2C(C(=O)c3ccco3)=C(O)C(=O)N2CCN2CCOCC2)cc1 (stereo not given)	-15.9%	.	50.1µM*	1.8%	19.7%	?
CCOC(=O)c1ccc(-n2c(N)c(C(=O)NCc3ccco3)sc2=S)cc1	39.8µM*	-8.9%	?	35.5µM*	15.8µM*	25.1µM*
Cc1ccc(S(=O)(=O)Nc2c(C(=O)O)[nH]c3ccccc23)cc1C	?	.	15.8µM*	9.2%	47.7%	-26.0%
CCC1=NN2C(=N)/C(=C\c3ccc(OCc4cc(=O)n5nc(CC)sc5n4)c(OC)c3)C(=O)N=C2S1	79.4µM*	?	?	9.4%	-36.4%	?
COc1ccc2nc(/N=C\N(C)C)sc2c1	56.2µM*	-3.4%	?	-11.4%	?	-51.9%[57.1 µM]
CN(C)CCNc1ncnc2c1sc1nc(-c3ccccc3)c3c(c12)CCCC3	?	-11.3%	?	35.5µM*	-20.8%	?
COc1cc(CNc2nnnn2C)ccc1OCc1c(F)cccc1Cl	-7.4%	2.9%	.	10.9%	29.9%	-11.0%
Cc1ccc2nc(/C(C#N)=C/c3cccc(Br)c3)[nH]c2c1	-27.3%	.	37.7%[59 µM]	.	-13.4%	?
CC(C)CC(OC(=O)c1nsc(Cl)c1Cl)C(=O)NCC1CCCO1 (stereo not given)	9.4%	.	-3.3%	-5.0%	18.8%	-14.1%
CC(=O)Nc1ccc(NC(=O)CSc2ccc3nnc(-c4cccnc4)n3n2)cc1	-9.3%	.	31.6µM*	0.6%	35.9%	-14.5%
CCOC(=O)c1c(NC(=O)c2nc(SC)ncc2Cl)sc(C)c1C	-1.2%	.	-1.2%[59 µM]	.	8.6%	-22.9%
COc1cc(OC)c(C=CC(=O)c2ccccc2O)c(OC)c1	.	.	.	.	28.2µM*	?
CCc1ccc(C2C(C#N)=C(N)SC(N)=C2C#N)cc1	?	3.6%	8.91µM*	?	3.8%	?
CC(=O)OCc1nc2ccccc2s1	4.4%	4.2%	72.9%[59 µM]	25.9%	8.7%	1.4%
S=C1NCCNC(=S)NCCOCCOCCOCCN1	14.0%	.	25.1µM*	17.5%	39.9%	1.4%
O=S(=O)(c1cccc(-c2nnc(-c3cccnc3)o2)c1)N1CCCCC1	-2.5%	4.1%	-4.4%[59 µM]	12.0%	22.2%	-6.0%
